Experimental data taken from PMC5540273 (PLoS ONE, 2017).

How the values were obtained:
Settings in all cases: concentration: 1 μM, replicates: in singlicate; n = 1
[1] = test system: SGK
[2] = test system: SIK2
[3] = test system: SIK
[4] = test system: SLK
[5] = test system: T1, SNARK
T1 construct: gene NUAK2

[6] = test system: SNRK
[7] = test system: SRC
[8] = test system: SRMS
[9] = test system: SRPK1
[10] = test system: SRPK2
[11] = test system: SRPK3
[12] = test system: STK16
[13] = test system: STK33
[14] = test system: STK35
[15] = test system: STK36
[16] = test system: STK39
[17] = test system: SYK
[18] = test system: SgK110
[19] = test system: T2, TAK1
T2 construct: gene MAP3K7

[20] = test system: TAOK1
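Also: KINOMEscan kinase panel screen.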

NS(=O)(=O)CCc1cccc(Nc2nccc(-c3c(-c4cccc(NC(=O)c5c(F)cccc5F)c4)nn4ccccc34)n2)c1 [GSK336735]
%Inh [1]: 0%
%Inh [2]: 37%
%Inh [3]: 94.7%
%Inh [4]: 97.7%
%Inh [5]: 86%
%Inh [6]: 0%
%Inh [7]: 97.8%
%Inh [8]: 98.8%
%Inh [9]: 62%
%Inh [10]: 0%
%Inh [11]: 55%
%Inh [12]: 28%
%Inh [13]: 0%
%Inh [14]: 90.7%
%Inh [15]: 99.9%
%Inh [16]: 1%
%Inh [17]: 74%
%Inh [18]: 0%
%Inh [19]: 27%
%Inh [20]: 73%

CC(=O)Nc1ccc(COc2ccc(Nc3ccnc4cc(-c5ccccn5)ccc34)cc2)cc1.Cl [GW440148]
%Inh [1]: 0%
%Inh [2]: 0%
%Inh [3]: 4%
%Inh [4]: 0%
%Inh [5]: 15%
%Inh [6]: 0%
%Inh [7]: 29%
%Inh [8]: 88%
%Inh [9]: 46%
%Inh [10]: 12%
%Inh [11]: 0%
%Inh [12]: 23%
%Inh [13]: 0%
%Inh [14]: 0%
%Inh [15]: 0%
%Inh [16]: 13%
%Inh [17]: 0%
%Inh [18]: 0%
%Inh [19]: 0%
%Inh [20]: 0%

O=C(NCCCN1CCOCC1)c1cccc(Nc2nccc(Nc3ccc(Oc4ccccc4)cc3)n2)c1 [GW663929]
%Inh [1]: 1%
%Inh [2]: 12%
%Inh [3]: 68%
%Inh [4]: 8%
%Inh [5]: 22%
%Inh [6]: 0%
%Inh [7]: 81%
%Inh [8]: 97.5%
%Inh [9]: 25%
%Inh [10]: 19%
%Inh [11]: 0%
%Inh [12]: 64%
%Inh [13]: 10%
%Inh [14]: 34%
%Inh [15]: 33%
%Inh [16]: 23%
%Inh [17]: 0%
%Inh [18]: 0%
%Inh [19]: 19%
%Inh [20]: 0%

Cc1cccc(-c2nc(Nc3ccc4ncsc4c3)c3ccccc3n2)n1 [GW867588]
%Inh [1]: 5%
%Inh [2]: 0%
%Inh [3]: 10%
%Inh [4]: 7%
%Inh [5]: 6%
%Inh [6]: 0%
%Inh [7]: 7%
%Inh [8]: 8%
%Inh [9]: 0%
%Inh [10]: 0%
%Inh [11]: 9%
%Inh [12]: 12%
%Inh [13]: 57%
%Inh [14]: 2%
%Inh [15]: 7%
%Inh [16]: 4%
%Inh [17]: 18%
%Inh [18]: 5%
%Inh [19]: 15%
%Inh [20]: 23%

COc1ccc(S(=O)(=O)NC2CCN(c3cc(C)nc(Nc4cccc(C#N)c4)n3)CC2)cc1.O=C(O)C(F)(F)F [GSK1653539]
%Inh [1]: 0%
%Inh [2]: 0%
%Inh [3]: 0%
%Inh [4]: 8%
%Inh [5]: 0%
%Inh [6]: 0%
%Inh [7]: 0%
%Inh [8]: 0%
%Inh [9]: 0%
%Inh [10]: 0%
%Inh [11]: 0%
%Inh [12]: 3%
%Inh [13]: 0%
%Inh [14]: 0%
%Inh [15]: 0%
%Inh [16]: 17%
%Inh [17]: 0%
%Inh [18]: 0%
%Inh [19]: 0%
%Inh [20]: 0%

COc1cc2c(cc1OC[C@@H](O)CO)ncc1c3ccc(C#N)cc3[nH]c21
%Inh [1]: 47%
%Inh [2]: 65%
%Inh [3]: 21%
%Inh [4]: 0%
%Inh [5]: 89%
%Inh [6]: 58%
%Inh [7]: 0%
%Inh [8]: 0%
%Inh [9]: 0%
%Inh [10]: 0%
%Inh [11]: 25%
%Inh [12]: 0%
%Inh [13]: 36%
%Inh [14]: 0%
%Inh [15]: 0%
%Inh [16]: 0%
%Inh [17]: 0%
%Inh [18]: 0%
%Inh [19]: 81%
%Inh [20]: 0%

CN(C(=O)c1ccc(-c2cc(-c3c[nH]nc3-c3ccccn3)ccn2)cc1)C1CCOCC1 [GW810083]
%Inh [1]: 18%
%Inh [2]: 0%
%Inh [3]: 0%
%Inh [4]: 0%
%Inh [5]: 0%
%Inh [6]: 0%
%Inh [7]: 0%
%Inh [8]: 0%
%Inh [9]: 0%
%Inh [10]: 14%
%Inh [11]: 11%
%Inh [12]: 0%
%Inh [13]: 0%
%Inh [14]: 0%
%Inh [15]: 0%
%Inh [16]: 17%
%Inh [17]: 0%
%Inh [18]: 0%
%Inh [19]: 24%
%Inh [20]: 0%

N#Cc1ccc(-c2cc(-c3c[nH]nc3-c3ccccn3)ccn2)cc1 [GW693028]
%Inh [1]: 0%
%Inh [2]: 0%
%Inh [3]: 0%
%Inh [4]: 6%
%Inh [5]: 0%
%Inh [6]: 0%
%Inh [7]: 0%
%Inh [8]: 0%
%Inh [9]: 0%
%Inh [10]: 0%
%Inh [11]: 14%
%Inh [12]: 0%
%Inh [13]: 4%
%Inh [14]: 0%
%Inh [15]: 0%
%Inh [16]: 16%
%Inh [17]: 5%
%Inh [18]: 5%
%Inh [19]: 0%
%Inh [20]: 0%

c1ccc(-c2n[nH]cc2-c2ccnc3ccccc23)nc1 [GW271431]
%Inh [1]: 0%
%Inh [2]: 9%
%Inh [3]: 8%
%Inh [4]: 16%
%Inh [5]: 0%
%Inh [6]: 0%
%Inh [7]: 7%
%Inh [8]: 0%
%Inh [9]: 25%
%Inh [10]: 0%
%Inh [11]: 0%
%Inh [12]: 18%
%Inh [13]: 8%
%Inh [14]: 19%
%Inh [15]: 0%
%Inh [16]: 0%
%Inh [17]: 44%
%Inh [18]: 0%
%Inh [19]: 50%
%Inh [20]: 0%
